From the supplement of paper PMC5919970
Structures can show the parent of a compound that is named as a salt. The full ranking holds about 2,000 compounds; the median of “fractional viability relative to vehicle” is about 0.91, and the lowest 2% start at about 0.045. The list comes from a sample in which the lowest values are over-represented; it also holds similar structures and randomly drawn compounds.

System: TYKNU
Experiment: fractional viability relative to vehicle; TYKNU is a high-grade serous ovarian cancer line; higher = less growth inhibition
Details: 72 h
Procedure, shortened: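 TYKNU control cells or lentiCRISPRv2 knockout derivatives were plated at 500 cells per well in duplicate into drug-stamped 384-well plates holding a ~2100-compound library at 2 or 10 μM. Culture was in RPMI 1640 with 10% FBS at 37 °C in 5% CO2, with 72 h of drug treatment. Viability was measured by Cell Titer Glo luminescence, and the averaged duplicate treatment wells were normalised to duplicate control wells at the same plate position.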

[1] = 2uM, genotype: DNM1L knockout (sgDNM1L #1)
[2] = 2uM, genotype: sgCTRLA1 (non-targeting control)
[3] = 10uM, genotype: DNM1L knockout (sgDNM1L #1)
[4] = 10uM, genotype: sgCTRLA1 (non-targeting control)

Compound	fractional viability [1]	fractional viability [2]	fractional viability [3]	fractional viability [4]
C[C@@]1(C(=O)Nc2ccc(F)nc2)CCCN1c1nc(Nc2cc(C3CC3)n[nH]2)c2cccn2n1	0.561	0.689	0.282	0.252
O=C(N/N=C/c1cc(O)c(O)cc1O)c1cc2ccccc2cc1O [Dyngo-4a]	0.912	1.05	0.857	0.867
Oc1ccc(Cc2nc3c(Cc4ccccc4)nc(-c4ccc(O)cc4)cn3c2O)cc1 [Coelenterazine]	0.928	1.05	0.977	0.839
O=C1N=C(O)NC1(c1ccccc1)c1ccccc1 [Phenytoin sodium]	1.03	1.09	0.864	1.04
CCc1cc(Nc2nccc(-c3c(-c4ccc(OC)c(C(=O)Nc5c(F)cccc5F)c4)nc4ccccn34)n2)c(OC)cc1N1CCC(N2CCN(S(C)(=O)=O)CC2)CC1	1.12	1.04	0.72	0.915
CC(O)c1cc(C(=O)N[C@@H](C)Cn2ccc(-c3ccc(C#N)c(Cl)c3)n2)n[nH]1 (stereo partly specified)	0.762	0.897	0.94	0.769
CN(C)Cc1c(C(=O)NCCOc2ccc(C(=O)NO)cc2)oc2ccccc12	0.184	0.244	0.0877	0.133
COc1cccc(-n2c(=O)[nH]c3cc(Cl)n(-c4ccc(-c5cccc(OC)c5O)cc4)c3c2=O)c1	0.844	1.02	0.857	0.918
CN1CCN(C(=O)c2cc3cc(Cl)ccc3[nH]2)CC1	1.13	1.23	0.961	1.16
CN1CCCN(C(=O)c2cccc(-c3ccc(/C=C4/C(=O)Nc5ccc(Cl)cc54)o3)c2)CC1	0.0585	0.0575	0.0139	0.00867
COc1ccc2[nH]cc(/C=C3\C(=O)Nc4ccc(NC(=O)CCN5CCCCC5)cc43)c2c1	0.761	0.929	0.809	0.795
O=C(Nc1nc2cccc(-c3ccc(CN4CCS(=O)(=O)CC4)cc3)n2n1)C1CC1 [Filgotinib (GLPG0634)]	0.73	0.849	0.493	0.573
CC(=O)OCOC(=O)CN(CC(=O)OCOC(C)=O)c1ccccc1OCCOc1ccccc1N(CC(=O)OCOC(C)=O)CC(=O)OCOC(C)=O	0.391	0.569	0.0416	0.0639
CC(=O)Oc1ccccc1C(=O)O [Aspirin]	0.863	1.09	1.01	1.05
O=C(NNc1nc2cc(F)ccc2n2cccc12)c1cnccn1	0.358	0.282	0.269	0.247
Nc1c(CC(=O)O)cccc1C(=O)c1ccc(Br)cc1 [Bromfenac Sodium]	0.888	1.1	0.801	1.05
CCN(CC)CCNC(=O)c1ccc(N)cc1 [Procainamide HCl]	0.791	1	0.633	0.929
Cc1[nH]c(/C=C2\C(=O)Nc3ccccc32)c(C)c1CCC(=O)O [TSU-68 (SU6668, Orantinib)]	0.962	1.11	0.869	1.02
CCN(CC)CCNC(=O)c1c(C)[nH]c(/C=C2\C(=O)Nc3ccc(F)cc32)c1C [Sunitinib]	0.544	0.67	0.0734	0.0439
CCN(CC)CCNC(=O)c1c(C)[nH]c(/C=C2\C(=O)Nc3ccc(F)cc32)c1C [Sunitinib Malate]	0.853	0.819	0.169	0.122
O=C(c1ccc(F)c(F)c1Nc1ccc(I)cc1F)N1CC(O)([C@@H]2CCCCN2)C1 [Cobimetinib (GDC-0973, RG7420)]	0.814	1.03	0.942	0.846
Nc1ccc2ncnc(NCCc3ccc(Oc4ccccc4)cc3)c2c1	0.604	0.444	0.596	0.43
COc1ccc(/C=C\c2cc(OC)c(OC)c(OC)c2)cc1O [Combretastatin A4]	0.11	0.122	0.111	0.073
COc1cc(/C=C/C(=O)N2CCN(CC(=O)N3CCCC3)CC2)cc(OC)c1OC [Cinepazide maleate]	1.08	0.973	1.1	1.02
COc1cc(/C=C/C(=O)N2CCC=CC2=O)cc(OC)c1OC [Piperlongumine]	0.302	0.319	0.0446	0.0292
COc1ccc2cc(OCC3(C(=O)O)CN(C(=O)c4ccc(F)cc4)C3)ccc2c1	0.822	1.12	0.788	1.11
COCCOc1ccc2c(c1)ncn2-c1ccc2cccc(N3CCC(N)CC3)c2n1	0.892	0.893	0.13	0.139
Cc1cc(C)c(CNC(=O)c2cc(-c3ccc(N4CCN(C)CC4)nc3)cc3c2c(C)cn3C(C)C)c(=O)[nH]1	0.782	1.03	0.669	0.609
O=C(NC1CC1)c1cc(-c2cccs2)on1 [Isoxazole 9 (ISX-9)]	0.927	0.844	0.795	0.662
